Where “and” joins values, the source holds several entries; their conditions need not be identical. Equal values may be shown once. Inconclusive results are not listed. A structure can be active in one record and inactive in another. Calls of active or inactive are those of the source. The call rests on the fitted dose curve; in most records, active means well fitted cell-killing curve with a large enough effect in the repeat runs; inconclusive means weak or mixed curves; inactive means no such curve, though single readings can be large or run the other way.

The text below walks through data of PubChem BioAssay (Tox21).
On the % scale 0 is the no-effect control and ±100 the full control effect; potency means the concentration at half of the fitted maximal effect.

The assay is described as follows: qHTS assay for identifying genotoxic compounds that show differential cytotoxicity against isogenic chicken DT40 cell lines with known DNA damage response pathways - Rad54/Ku70 mutant cell line (AID 743015). Further: nearly all actives have a fitted effect of over 60% in size. Conditions: DT40 Rad54/Ku70 mutant viability, CellTiter-Glo, 40 h; series mostly up to 66.8 µM; activity change, negative = cytotoxicity: at the top concentration. From the text:
National Center for Advancing Translational Sciences [NCATS]
NIH Chemical Genomics Center [NCGC]
U.S. Environmental Protection Agency [EPA]
National Institutes of Environmental Health Sciences [NIEHS]
National Toxicology Program [NTP]
U.S. Food and Drug Administration [FDA]
DNA repair pathways play a critical role in cellular homeostasis by repairing DNA damage induced by endogenous processes and xenobiotics. Isogenic chicken DT40 cell lines deficient in different DNA repair pathways can be used to identify genotoxic compounds and aid in characterizing the nature of the DNA damage induced. Two DNA repair-deficient cell lines with disrupted genes, Rad54/Ku70 or Rev3, were used to screen the Tox21 10K compound library. Possible genotoxicity was based on the presence of a significant increase in cytotoxicity in one or more of the DNA repair-deficient cell lines compared to that observed in the parental DNA repair-proficient cell line. CellTiter Glo viability assay (Promega, Madison, WI) was used to measure cell viability in these cells after compound treatment. This assay includes the data from the Rad54/Ku70 mutant cell line.
Tox21 Assay Protocol Summary:
300 DT40 mutant cells in 5 uL/well were dispensed into white, solid-bottom 1536-well plates using a Multidrop Combi (ThermoFisher Scientific, Waltham, MA) dispenser. After the assay plates were incubated at 37 C/5% CO2 for approximately 0.5 hour, 23 nL of compounds dissolved in DMSO, positive controls or DMSO only was transferred into the assay plate by a pintool work station (Kalypsys, San Diego, CA). The assay plates were incubated at 37 C/5% CO2 for 40 hours. After 5 uL per well of CellTiter-Glo reagent was added into each well of the assay plates, the plates were incubated for 30 min at room temperature and the luminescence intensity of the plates was measured using a ViewLux (PerkinElmer, Shelton, CT) plate reader.
For orientation: qHTS replaces the single test concentration by a dilution series.
Turning to `CCCCCC(CO)CCC` (stereo not given), the “activity change, negative = cytotoxicity” value is 0.3% (inactive).
As to `CC(C)(C)c1cc(O)c(C(C)(C)C)cc1O`, the Potency is 13.7 µM (active).
For `C1CCC2OC2C1` (stereo not given), the “activity change, negative = cytotoxicity” value was 1.32% [at 95.1 µM] (inactive).
As to `CCOC(=O)CC(C)C`, the “activity change, negative = cytotoxicity” value was 6.87% (inactive).
Regarding `CCCCCCOC(=O)CCC`, the “activity change, negative = cytotoxicity” value is 1.64% (inactive).
Consider `COCCOCCOCCOCCOC`, for which the “activity change, negative = cytotoxicity” value is 7.3% (inactive).
Regarding `O=C(NS(=O)(=O)/C=C/c1cccs1)c1ccc(F)cc1Br`, the “activity change, negative = cytotoxicity” value was 8.2% (inactive).
With `CNCC[C@@H](Oc1ccccc1C)c1ccccc1`, the Potency is 29.8 µM (active).
`Cc1c(Cn2ccnc2)c2ccccc2n1CCC(=O)O`: the “activity change, negative = cytotoxicity” value was 7.31% (inactive).
`CC(C(=O)O)c1ccc(-c2ccccc2)c(F)c1` (stereo not given): the Potency result is “inactive”.
With `CCCCC(CC)(CO)CO`, the “activity change, negative = cytotoxicity” value was -6.19% (inactive).
Consider `CC(C)NCC(O)COc1ccc(CC(N)=O)cc1` (stereo not given), for which the “activity change, negative = cytotoxicity” value is 14.1% (inactive).
Take `CCCCCCCC/C=C\CCCCCCCC(N)=O`: the “activity change, negative = cytotoxicity” value was -0.266% (inactive).
With `O=C(Cl)c1ccc([N+](=O)[O-])cc1`, the “activity change, negative = cytotoxicity” value is 2.28% (inactive).
For the compound `CC(=O)c1c(C)c([N+](=O)[O-])c(C(C)(C)C)c([N+](=O)[O-])c1C`, the “activity change, negative = cytotoxicity” value is -13.1% (inactive).
Consider `COC(=O)C(C)=O`, for which the “activity change, negative = cytotoxicity” value was 5.49% [at 95.1 µM] (inactive).
On to `CC(=O)[C@@]1(O)CC[C@H]2[C@@H]3C[C@H](C)C4=CC(=O)CC[C@]4(C)[C@H]3CC[C@@]21C`, for which the Potency was 21.1 µM (active).
Take `Cl/C(=C\n1cncn1)c1ccc(Cl)cc1Cl`: the “activity change, negative = cytotoxicity” value is -12.8% (inactive).
With `N#CCc1cccc(C(F)(F)F)c1`, the “activity change, negative = cytotoxicity” value was -5.03% (inactive).
Regarding `O=C(O)Cc1cc(I)c(Oc2ccc(O)c(I)c2)c(I)c1`, the Potency entry was “inactive and 54.5 µM (active)”.
Turning to `CCOC(=O)CC(=O)c1cc(F)c(Cl)nc1Cl`, the “activity change, negative = cytotoxicity” value is 8.75% [at 95.1 µM] (inactive).
In the case of `CCCCCCCCCCCCCCCCCBr`, the “activity change, negative = cytotoxicity” value is 9.9% [at 30.7 µM] (inactive).
On to `CCCCCCCCN(C)C`, for which the “activity change, negative = cytotoxicity” value is -3.88% (inactive).
In the case of `CCCCCCCCC(CO)CCCCCC` (stereo not given), the “activity change, negative = cytotoxicity” value is 3.17% (inactive).
Turning to `CCCCCCCCCC=O`, the “activity change, negative = cytotoxicity” value was 7.78% (inactive).
Turning to `SC1CCCC1`, the “activity change, negative = cytotoxicity” value was 0.962% (inactive).
As for `CN1CCC[C@@H]1c1cccnc1`, the “activity change, negative = cytotoxicity” value was 5.89% (inactive).
For the compound `O=C1c2cccc(O)c2C(=O)c2c(O)cc(CO)cc21`, the Potency is 24.3 µM (active).
For `CCCCCCCCCCCCC(=O)O`, the “activity change, negative = cytotoxicity” value is 5.31% [at 95.1 µM] (inactive).
Turning to `NCCCOCCOCCOCCCN`, the Potency is 7.7 µM (active).
Same read-out and setting: in the case of `CC(Cc1cccc(C(F)(F)F)c1)NCCOC(=O)c1ccccc1` (stereo not given) it was 26.6 µM (active); in that of `Cn1sccc1=O`, 4.86 µM (active).
In the case of `CCN(CC)C(C)=O`, the “activity change, negative = cytotoxicity” value was 5.83% [at 95.1 µM] (inactive).
In the case of `O=C(O)Cc1sc(-c2ccccc2)nc1-c1ccc(Cl)cc1`, the Potency entry was “inactive”.
In the case of `CC(C(=O)O)c1ccc(C(=O)c2ccccc2)s1` (stereo not given), the “activity change, negative = cytotoxicity” value was 0.398% [at 30.7 µM] (inactive).
For the compound `CCCCCC/C=C/C=O`, the “activity change, negative = cytotoxicity” value was -27.4% (inactive).
For `CC(=O)/C(C)=C/C1C(C)=CCCC1(C)C` (stereo not given), the “activity change, negative = cytotoxicity” value is -15.7% (inactive).
As for `COCCO`, the “activity change, negative = cytotoxicity” value is 0.238% (inactive).
For `CC(=O)O[C@@H]1C(=O)O[C@@H]2[C@H]1OC(=O)[C@@H]2OC(C)=O`, the Potency was 26.6 µM (active).
As to `OCCC1CCCCN1` (stereo not given), the “activity change, negative = cytotoxicity” value was 11.9% [at 95.1 µM] (inactive).
